In PubChem BioAssay AID651994 (Sanford-Burnham Center for Chemical Genomics, 2013) one finds cytotoxicity data, which are given here for one molecule.

The whole screen tested about 2,500 compounds, of which about 790 (32%) were called active.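 Rule for the calls: active = mean cytotoxicity at 5 µM above about 25% (limit read from the data); inactive = the rest.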 Many of the other results were omitted from the sample, so actives are more common in it than they were.

The assay in a line: cytotoxicity in Sufu-KO-LIGHT cells, confirmation, cytotoxicity control for Gli-SUFU antagonist project, cell-based, ATP luminescence, single concentration (AID 651994).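 Note: cells exposed to compound overnight for roughly 16 to 18 hours; plate controls were DMSO wells with cells for no effect and medium without cells for full effect.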 Particulars: at 5 µM, stronger effect = higher value.
With `CCOc1cccc(=NC2CCCCC2)c2c(C)[nH]c(C)c12`, the cytotoxicity was 32.3% (active).
